Source: PubChem BioAssay (NCATS)
Several values for one entry are separate records, joined by “and”; a condition that tells them apart may be missing. Identical values can stand only once. Inconclusive results are not listed. Activity calls are given as the source filed them. Unless noted, calls come from the whole dose curve; as a rule, active = well fitted curve in either direction with a large enough effect (not every such curve was filed as active); inconclusive = small, poorly fitted or top-dose-only effect, or another doubt; inactive = flat fitted curve, though single readings scatter.

Tests used:
[1] = Stat Signaling Pathway (AID 446); settings: ME-180 SIE beta-lactamase reporter, IL-6 stimulated, 5 h;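 note: ME-180 cervical cancer cells given 40 pM IL-6 alongside compound; SIE-controlled beta-lactamase reporter measured as 460/530 nm FRET emission ratio; % is set by controls: 0 for no effect and ±100 for the full control effect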
Procedure, shortened: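 ME-180 cells carrying a SIE-driven beta-lactamase reporter are stimulated with 40 pM IL-6 for 5 h at 37C in the presence of compound. The 460/530 nm FRET substrate ratio is read after 2.5 h at RT. Data are normalised to 300 pM IL-6 and to 125 nM JAK inhibitor controls.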

[2] = biological target: Glucocorticoid receptor (Homo sapiens) (UniProt P04150); assay: GR-GFP Redistribution (AID 450;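 active = compounds whose dose series gives a full or clear partial fitted curve of increased nuclear translocation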; note: potency is the fitted concentration of half-maximal effect); settings: U2OS GR-GFP nuclear translocation, laser cytometry, 2 h
Glucocorticoid receptor (Homo sapiens), sequence (P04150 whole entry, looked up, the tested form may be a part): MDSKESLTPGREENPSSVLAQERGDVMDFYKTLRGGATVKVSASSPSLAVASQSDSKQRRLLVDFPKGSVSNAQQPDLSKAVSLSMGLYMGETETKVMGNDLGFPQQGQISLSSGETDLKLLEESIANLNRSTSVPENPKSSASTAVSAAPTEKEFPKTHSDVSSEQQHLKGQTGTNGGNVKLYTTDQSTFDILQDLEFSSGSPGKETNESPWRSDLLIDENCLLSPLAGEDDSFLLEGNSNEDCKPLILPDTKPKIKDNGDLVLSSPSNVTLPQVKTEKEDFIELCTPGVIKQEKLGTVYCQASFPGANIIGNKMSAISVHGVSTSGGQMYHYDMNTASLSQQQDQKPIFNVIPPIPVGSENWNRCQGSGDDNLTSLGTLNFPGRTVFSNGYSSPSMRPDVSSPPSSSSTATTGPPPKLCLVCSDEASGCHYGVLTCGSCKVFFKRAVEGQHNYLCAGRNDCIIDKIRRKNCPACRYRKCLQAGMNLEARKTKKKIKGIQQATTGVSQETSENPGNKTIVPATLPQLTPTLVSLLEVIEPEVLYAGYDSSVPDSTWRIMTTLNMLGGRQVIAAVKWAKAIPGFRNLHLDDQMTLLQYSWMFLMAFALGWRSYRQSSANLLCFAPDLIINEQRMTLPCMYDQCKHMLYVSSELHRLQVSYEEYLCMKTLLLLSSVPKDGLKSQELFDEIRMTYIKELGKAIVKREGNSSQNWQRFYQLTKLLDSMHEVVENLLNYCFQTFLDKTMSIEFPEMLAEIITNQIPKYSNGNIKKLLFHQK

[3] = biological target: Glucocorticoid receptor (Homo sapiens) (UniProt P04150); assay: GR-EFC Redistribution (AID 451; calls by dose curve; note: potency is the fitted concentration of half-maximal effect); settings: CHO-K1 GR-EFC translocation, beta-gal luminescence, 2 h
Procedure, shortened: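 CHO-K1 cells expressing nuclear EA and GR-ED fragments of b-gal; compounds titrated up to 46 uM final, 2 h at 37 C. GR nuclear translocation read as complemented b-gal luminescence after 1 h RT detection.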

[4] = biological target: Mitogen-activated protein kinase 10 (Mus musculus) (UniProt Q61831); assay: JNK3 AlphaScreen Assay (AID 530); settings: JNK3 lysate, c-Jun phosphorylation; series mostly up to 57.1 µM;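 note: kinase came from lysate of stimulated human HepG2 cells; signal reports phosphorylation of biotinylated GST-cJun 1-79 at Ser73 with 10 µM ATP; % is set by controls: 0 for no effect and ±100 for the full control effect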
Procedure, shortened: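 qHTS format: compounds tested as titrations against IL-1beta/TNF-alpha-activated HepG2 lysate JNK3 with biotin-GST-cJun substrate and 10 uM ATP at room temperature. Loss of anti-phospho-cJun AlphaScreen signal indicates inhibition.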

[5] = Cell Viability - N2a (AID 540; active = well fitted curve in the direction sought with a large enough effect; an effect the other way counts as inactive or inconclusive; note: potency is the fitted concentration of half-maximal effect; nearly all actives have a fitted effect of over 45% in size); settings: N2a mouse neuroblastoma cell viability; activity change, negative = cytotoxicity: at 92.2 µM (top of the series)
Procedure, shortened: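 First, 1500 N2a cells per well incubate 5 hr at 37 °C; next, compounds are added and incubated 40 hr at 37 °C; finally CellTiter-Glo is added and luminescence read after 20 min, with AC50 derived by Hill modeling.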

[6] = Cell Viability - NIH 3T3 (AID 541; active = well fitted curve in the direction sought with a large enough effect; an effect the other way counts as inactive or inconclusive;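 note: potency is the fitted concentration of half-maximal effect; cells exposed to compound for 40 hours; nearly all actives have a fitted effect of over 25% in size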); settings: NIH 3T3 cell viability, qHTS; activity change, negative = cytotoxicity: at 92.2 µM (top of the series)
Procedure, shortened: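 AC50 values reflect concentration-dependent loss of intracellular ATP in NIH 3T3 cells after 40 hr treatment in complete culture medium, quantified by luciferase-based luminescence.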

[7] = Cell Viability - HUV-EC-C (AID 542; active = well fitted curve in the direction sought with a large enough effect; an effect the other way counts as inactive or inconclusive;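 note: potency is the fitted concentration of half-maximal effect; cells exposed to compound for 40 hours; nearly all actives have a fitted effect of over 35% in size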); settings: HUV-EC-C endothelial cell viability, qHTS; series mostly up to 92.2 µM
Procedure, shortened: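 Decrease in cellular ATP, quantified by luciferase luminescence, reflects toxicity in normal human vascular endothelial HUV-EC-C cells given compound for 40 hr in complete culture medium. Values are AC50s from concentration-response curves.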

[8] = Cell Viability - H-4-II-E (AID 543; active = well fitted curve in the direction sought with a large enough effect; an effect the other way counts as inactive or inconclusive;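 note: potency is the fitted concentration of half-maximal effect; cells exposed to compound for 40 hours; nearly all actives have a fitted effect of over 35% in size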); settings: H-4-II-E rat hepatoma viability; series mostly up to 92.2 µM
Procedure, shortened: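 Here, cytotoxicity is measured in the rat hepatoma line H-4-II-E as loss of intracellular ATP after 40 hr compound treatment, detected by luciferase luminescence.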

[9] = Cell Viability - Renal Proximal Tubule (AID 545; active = well fitted curve in the direction sought with a large enough effect; an effect the other way counts as inactive or inconclusive;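 note: cells exposed to compound for 40 hours; nearly all actives have a fitted effect of over 40% in size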); settings: renal proximal tubule cells viability, primary cells of rat origin; activity change, negative = cytotoxicity: at 91.7 µM (top of the series)
Procedure, shortened: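 Primary rat renal proximal tubule cells (1000/well) were treated with compounds for 40 hr at 37 °C in complete medium. Intracellular ATP was measured by CellTiter-Glo luminescence, and AC50 values came from Hill-equation fits of concentration-response data.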

[10] = Cell Viability - Mesenchymal (AID 546; active = well fitted curve in the direction sought with a large enough effect; an effect the other way counts as inactive or inconclusive;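 note: cells exposed to compound for 40 hours before reading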); settings: mesenchymal cells viability, qHTS; activity change, negative = cytotoxicity: at 91.7 µM (top of the series)
Procedure, shortened: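 Human kidney mesenchymal cells from normal renal glomeruli, 1000 cells/well, rested 5 hr at 37 °C, then treated 40 hr at 37 °C in complete medium. Cellular ATP read by CellTiter-Glo luminescence; AC50 from Hill-equation fits.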

[11] = biological target: 3',5'-cyclic-AMP phosphodiesterase 4B (Homo sapiens) (UniProt Q07343); assay: qHTS Assay for Inhibitors of PDE-IV (AID 607; active = well fitted activation curve with a large enough effect in the main read-out, with a control signal flat, not every such curve was filed as active; note: % of control where 0% means no effect); settings: HEK293 ACTOne CNG channel cells, membrane potential fluorescence; series mostly up to 22.9 µM
3',5'-cyclic-AMP phosphodiesterase 4B (Homo sapiens), sequence (Q07343 whole entry, looked up): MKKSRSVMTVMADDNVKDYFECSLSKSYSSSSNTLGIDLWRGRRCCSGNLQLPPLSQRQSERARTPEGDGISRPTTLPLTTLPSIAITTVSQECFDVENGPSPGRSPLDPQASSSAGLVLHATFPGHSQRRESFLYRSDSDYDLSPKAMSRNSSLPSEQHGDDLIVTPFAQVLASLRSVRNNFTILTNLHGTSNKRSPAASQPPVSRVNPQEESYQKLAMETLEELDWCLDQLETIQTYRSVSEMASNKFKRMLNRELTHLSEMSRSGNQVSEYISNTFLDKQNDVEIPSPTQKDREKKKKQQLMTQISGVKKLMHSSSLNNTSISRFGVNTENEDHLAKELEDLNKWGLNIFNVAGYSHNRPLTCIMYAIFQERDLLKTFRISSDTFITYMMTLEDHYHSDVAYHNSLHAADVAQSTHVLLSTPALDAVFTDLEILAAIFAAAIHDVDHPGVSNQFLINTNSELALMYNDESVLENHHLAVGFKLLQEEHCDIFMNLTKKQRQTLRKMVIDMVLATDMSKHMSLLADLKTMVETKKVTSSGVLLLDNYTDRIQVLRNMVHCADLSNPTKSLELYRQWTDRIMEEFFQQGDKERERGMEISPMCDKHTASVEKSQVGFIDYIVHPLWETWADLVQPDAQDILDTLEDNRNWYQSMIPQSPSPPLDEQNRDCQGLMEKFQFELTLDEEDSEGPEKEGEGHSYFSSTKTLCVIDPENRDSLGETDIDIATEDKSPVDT
Procedure, shortened: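 HEK293 ACTOne cells with CNG channel (1000/well), endogenous PDE4; membrane potential dye, compounds up to 22.9 uM final. Fluorescence Ex 535/Em 590; RO 20-1724 (100 uM final) as reference.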

[12] = Cellular Toxicity (caspase-3) HUV-EC-C (AID 656; active = well fitted curve in the direction sought with a large enough effect; an effect the other way counts as inactive or inconclusive); settings: HUV-EC-C cells, caspase-3 activation (apoptosis), vehicle = 0, 100 µM tamoxifen = 100%; series mostly up to 92.2 µM
Procedure, shortened: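 HUV-EC-C endothelial cells, 1000/well, were pre-incubated 5 hr at 37°C, then exposed to compounds for 16 hr at 37°C. Caspase-Glo 3/7 luminescence was read after 20 min at room temperature. AC50 came from Hill fits, normalized to DMSO and 100 uM tamoxifen.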

[13] = Cellular Toxicity (caspase-3) SHSY5Y (AID 657; active = well fitted curve in the direction sought with a large enough effect; an effect the other way counts as inactive or inconclusive); settings: SH-SY5Y caspase-3 activation, DMSO zero, 10 µM staurosporine = 100%; series mostly up to 91.7 µM
Procedure, shortened: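 SH-SY5Y human neuroblastoma cells (1500/well) were treated with compounds for 16 h at 37 °C, then Caspase-Glo 3/7 luminescence was read after 1 h at room temperature. Data normalized to DMSO and 10 uM staurosporine; AC50 from Hill fits.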

[14] = Cellular Toxicity (caspase-3) BJ (AID 658; active = well fitted curve in the direction sought with a large enough effect; an effect the other way counts as inactive or inconclusive); settings: BJ fibroblasts, luminescence, normalized: DMSO 0%, staurosporine 100%; series mostly up to 91.7 µM
Procedure, shortened: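 BJ human foreskin fibroblasts, 1000 cells/well, treated 16 hours at 37 °C in complete medium; caspase 3/7 activity by Caspase-Glo luminescence after 1 hr at room temperature. Normalized to DMSO and 10 uM staurosporine; AC50 from Hill fits.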

[15] = Cellular Toxicity (caspase-3) MRC-5 (AID 659; active = well fitted curve in the direction sought with a large enough effect; an effect the other way counts as inactive or inconclusive); settings: MRC-5 cells, luminescence, normalized: DMSO 0%, 10 µM staurosporine 100%; series mostly up to 91.7 µM
Procedure, shortened: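 MRC-5 human normal lung fibroblasts, 1500 cells/well, treated 16 h at 37 °C in complete medium. Caspase 3/7 measured by Caspase-Glo luminescence after 1 h at room temperature. Normalized to DMSO and 10 uM staurosporine; AC50 from Hill fit.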

[16] = Cellular Toxicity (caspase-3) Mesangial (AID 660; active = well fitted curve in the direction sought with a large enough effect; an effect the other way counts as inactive or inconclusive;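 note: combined caspase 3 and 7 activity read by Caspase-Glo luminescence; cells exposed to compound for 16 h before the caspase read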); settings: mesangial cells; Potency: caspase-3 activation; series mostly up to 91.7 µM
Procedure, shortened: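 Concentration-response qHTS: compound-induced rise in caspase 3/7 luminescence in human mesangial cells after 16 h, normalized to DMSO and 100 uM tamoxifen controls.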

[17] = Cellular Toxicity (caspase-3) Hek293 (AID 664; active = well fitted curve in the direction sought with a large enough effect; an effect the other way counts as inactive or inconclusive;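 note: cells exposed to compound for 16 h at 37 °C before readout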); settings: HEK293 caspase-3 activation, DMSO = 0%, 100 µM tamoxifen = 100%; at 92.2 µM (top of the series)
Procedure, shortened: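 Activation of caspase-3/7 is measured as increased luminescence from cleaved peptide-aminoluciferin substrate in HEK293 cells treated 16 hours at 37 °C. AC50 values come from Hill-equation fits of concentration-response data.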

[18] = Cellular Toxicity (caspase-3) N2a (AID 665; active = well fitted curve in the direction sought with a large enough effect; an effect the other way counts as inactive or inconclusive;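 note: compound exposure lasted 16 h at 37 °C before readout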); settings: N2a cells, luminescence; Potency: caspase-3 activation; series mostly up to 92.2 µM
Procedure, shortened: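 Plated mouse neuroblastoma N2a cells received titrated compounds for 16 h in complete medium. Caspase activity was then detected with a peptide-aminoluciferin luminescent reagent.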

[19] = Cellular Toxicity (caspase-3) NIH 3T3 (AID 666; active = well fitted curve in the direction sought with a large enough effect; an effect the other way counts as inactive or inconclusive;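 note: caspase signal read after 16 h compound exposure; 0% = DMSO basal and 100% = 100 µM tamoxifen stimulation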); settings: NIH 3T3 caspase-3 activation, apoptosis/toxicity; series mostly up to 92.2 µM
Procedure, shortened: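 Concentration-response qHTS in NIH 3T3 mouse fibroblasts scores caspase-3/7 activation as rising luminescence after 16 hr compound exposure. Signals are scaled between DMSO-only and 100 uM tamoxifen.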

NC(N)=NC(=O)c1nc(Cl)c(N2CCCCCC2)nc1N
inactive: activity, negative = inhibition ([1]; at 38 µM (top of the series)) 1% | Potency [2] > 46 µM | Potency [3] > 46 µM | Potency [4]

NC[C@@H]1O[C@H](C23CC4CC(CC(C4)C2)C3)Cc2c1ccc(O)c2O
inactive: activity, negative = inhibition ([1]; at 38 µM (top of the series)) 0.327% | Potency [2] > 46 µM | Potency [3] > 46 µM | Potency [4]

Clc1ccccc1-c1nc(-c2ccncc2)no1
inactive: activity, negative = inhibition ([1]; at 7.69 µM (top of the series)) -6.11% | Potency [2] > 46 µM | Potency [3] > 9.22 µM | activity change, negative = inhibition [4] 3.99% [at 11.4 µM]

CNCC[C@H](Oc1ccc(C(F)(F)F)cc1)c1ccccc1
inactive: activity, negative = inhibition ([1]; at 17.2 µM (top of the series)) -1.77% | activity, negative = inhibition ([1]; at 38 µM (top of the series)) -30.6% and 21.5% | Potency [4]

C[N+]1(C)CCC(OC(=O)C(c2ccccc2)c2ccccc2)CC1
inactive: activity, negative = inhibition ([1]; at 38 µM (top of the series)) 22.3% | Potency [2] > 46 µM | Potency [3] > 46 µM | Potency [4]

O=C(O)CC[C@@H](C(=O)O)N1C(=O)c2ccccc2C1=O
inactive: activity, negative = inhibition ([1]; at 7.69 µM (top of the series)) 3.89% | activity, negative = inhibition ([1]; at 38 µM (top of the series)) 0.0495% | Potency [2] > 46 µM | Potency [3] > 46 µM and > 9.22 µM | Potency [4]

CC(C)Cc1ccc([C@H](C)C(=O)O)cc1
inactive: activity, negative = inhibition ([1]; at 17.2 µM (top of the series)) -0.514% | activity, negative = inhibition ([1]; at 38 µM (top of the series)) -0.822% and 26.9% | Potency [2] > 46 µM and > 20.6 µM | Potency [3] > 46 µM and > 20.6 µM | Potency [4]

OC[C@H]1O[C@@H](n2cnc3c(NC4CCCC4)ncnc32)[C@H](O)[C@@H]1O
inactive: activity, negative = inhibition ([1]; at 17.2 µM (top of the series)) 15.8% | Potency [2] > 20.6 µM

O=C(c1cc(O)c(O)c([N+](=O)[O-])c1)c1ccccc1F
inactive: activity, negative = inhibition ([1]; at 38 µM (top of the series)) -12.2% | Potency [2] > 46 µM | Potency [3] > 46 µM

COC(=O)c1c(C)[nH]c(C)c1C(=O)c1ccccc1Cc1ccccc1
inactive: activity, negative = inhibition ([1]; at 38 µM (top of the series)) -23% | Potency [2] > 46 µM | Potency [3] > 46 µM | Potency [4]

c1cnc2c(c1)ccc1cccnc12
active: Potency [5] 3.98 µM | Potency [6] 2.51 µM | Potency [7] 12.6 µM | Potency [8] 2.51 µM | activity change, negative = cytotoxicity [9] -87.9%
inactive: activity, negative = inhibition ([1]; at 38 µM (top of the series)) -9.47% | Potency [2] > 46 µM | Potency [3] > 46 µM and > 9.22 µM | Potency [4] | Potency [10] | outcome [11] | outcome [12] | outcome [13] | outcome [14] | outcome [15] | Potency [16] | caspase-3 activation [17] -4.62% | Potency [18] | Potency [19]
